# Assay outcomes from PubChem BioAssay.
# G9a block: G9a (human) methyltransferase inhibition. Q96KQ7. G9a H3K9 monomethylation, AlphaScreen, 2 h. Potency, µM (doses to about 102 µM), hits mostly inhibitors. 350,000 compounds, 8.8% hits. AID 504332; note: nearly all actives have a fitted effect of over 75% in size
#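 AlphaScreen detection with an anti-monomethyl H3K9 antibody quantified product after a 2 h room-temperature reaction containing 500 nM biotinylated H3K9 peptide, 20 µM SAM and 20 nM enzyme, which had been preincubated 15 min with compound.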
# HP1b chromo inh: inhibitors of HP1-beta chromodomain binding to methylated histone tails; P83916; AlphaScreen HP1-beta / biotin-H3K9me3 peptide binding; Potency, µM (titrated, usually from 114 µM), most hits filed as inhibitors; 390,000 compounds, 0.56% hits; AID 540317; note: nearly all actives have a fitted effect of over 70% in size
#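 Compound inhibition of the preformed complex between 50 nM HP1-beta and 50 nM biotinylated H3K9me3 peptide was read by AlphaScreen. Buffer was PBS pH 7.4 with 0.01% Tween-20. Incubations ran 30 min at room temperature, with 10 ug/mL donor/acceptor beads.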
# PLK1 PBD block: blocks phosphopeptide binding to human PLK1 polo-box domain | P53350 | Plk1 PBD binding of FITC phosphopeptide, fluorescence polarization | Potency, µM, actives largely listed as inhibitors | 360,000 compounds, 2.8% hits | AID 720504; note: series mostly up to about 57 µM; nearly all actives have a fitted effect of over 65% in size
# Target sequence (P53350 whole entry, looked up, the tested form may be a part): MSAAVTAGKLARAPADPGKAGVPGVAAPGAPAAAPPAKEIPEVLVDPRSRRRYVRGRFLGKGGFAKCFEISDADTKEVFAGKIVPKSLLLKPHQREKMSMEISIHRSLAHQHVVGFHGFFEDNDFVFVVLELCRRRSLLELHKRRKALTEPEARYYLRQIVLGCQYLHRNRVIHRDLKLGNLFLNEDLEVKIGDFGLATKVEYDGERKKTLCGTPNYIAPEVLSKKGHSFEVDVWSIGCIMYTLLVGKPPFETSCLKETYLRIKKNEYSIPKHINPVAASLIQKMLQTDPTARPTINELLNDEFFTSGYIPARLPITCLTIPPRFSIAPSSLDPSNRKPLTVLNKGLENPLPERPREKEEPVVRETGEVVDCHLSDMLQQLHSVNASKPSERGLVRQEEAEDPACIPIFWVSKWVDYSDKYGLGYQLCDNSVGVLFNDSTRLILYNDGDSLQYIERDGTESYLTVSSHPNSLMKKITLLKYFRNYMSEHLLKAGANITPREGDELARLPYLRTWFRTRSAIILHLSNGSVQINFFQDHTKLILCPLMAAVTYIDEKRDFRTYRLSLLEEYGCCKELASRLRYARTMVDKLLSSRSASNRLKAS
# JMJD2A Tudor inh: JMJD2A Tudor domain (human) inhibition; AlphaScreen JMJD2A-Tudor / H3K4me3 peptide binding; Potency, µM (highest dose often 114 µM), actives largely listed as inhibitors; O75164; AID 504339; 390,000 compounds, 4.4% hits; note: nearly all actives have a fitted effect of over 50% in size
# Sfp PPTase inh: blocks B. subtilis Sfp PPTase activity; Biochemical Sfp PPTase activity, qHTS; Potency, µM, actives largely listed as inhibitors; 310,000 compounds, 3.5% hits; AID 1490;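 note: the enzyme is Sfp with the accession as filed and its product quenches rhodamine fluorescence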
#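 Compounds were incubated with enzyme (final 15 nM) for 15 min at room temperature before substrate addition started the reaction. Fluorescence at 525 nm excitation, 598 nm emission was recorded immediately and after 30 minutes.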
# BAZ2B block: inhibitors of human BAZ2B bromodomain. AlphaScreen BAZ2B-H3K14Ac peptide displacement. Potency, µM (highest dose often 114 µM), most hits filed as inhibitors. AID 504333. Q9UIF8. 360,000 compounds, 4.4% hits; note: nearly all actives have a fitted effect of over 60% in size
#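 BAZ2B 50 nM plus b-H3(5-23)K14Ac 50 nM, PBS pH 7.4/0.01% Tween-20, 30 min RT; compound added (max 110 uM), 30 min RT; streptavidin donor/Ni-chelate acceptor beads 10 ug/mL final, 20 min dark; AlphaScreen read.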
# Hits are given with their value; – = inactive; ? = inconclusive; · = no result given; ! = not active in a repeat; [ ] = dose if it differs, or a comment. A selection: hits, their analogues and other compounds. The true share with any hit is near 12%. Calls come from the whole dose curve; as a rule, active = well fitted curve in the direction sought with a large enough effect; inconclusive = small, poorly fitted or top-dose-only effect, or another doubt; inactive = no such curve, though single readings can be large; an effect the other way counts as inactive or inconclusive.
SMILES,G9a block,HP1b chromo inh,PLK1 PBD block,JMJD2A Tudor inh,Sfp PPTase inh,BAZ2B block
O=C(Cc1ccccc1)Nc1nc(-c2cccc([N+](=O)[O-])c2)cs1,–,–,–,–,–,–
CCC1(C)NC(C(=O)O)Cc2c1[nH]c1ccccc21 (stereo not given),?,–,–,–,–,–
COc1ccc(-c2cc(C(=O)Nc3cccc(C(C)=O)c3)no2)cc1OC,–,–,·,–,·,–
COc1cc(C#Cc2c(-c3cncn3C)n(C)c3ccc(-c4ccc5cc[nH]c5c4)cc23)cc(OC)c1,·,–,–,?,·,·
COc1cccc(Nc2nnc(SCC(=O)Nc3sccc3C(N)=O)s2)c1,–,–,–,–,?,79.4µM
CCOc1cc(CNC(=O)c2ccc3c(c2)nc2n3CCCCC2)ccc1OC,–,–,·,–,·,–
O=C(CCC1CCCC1)N1CCN(C(=O)COc2ccccc2)CC1,50µM,–,24µM,–[11.4 µM],–,–
O=C1CCN(Cc2ccccc2)CCN1[C@H](CO)c1ccccc1,·,–,–,–,–,–
Cc1ccc(OCC(=O)NNC(=O)CSC(=S)N2CCCC2)cc1,45µM,–,–,–,·,–
S=c1[nH]nc(-c2ccco2)n1-c1ccc(Br)cc1,·,?,–,25.1µM,·,·
COc1ccccc1-n1c(-c2cn(C)nc2C)n[nH]c1=S,7.1µM,–,–,22µM,56µM,–
CN(C(=O)COC(=O)CSCc1cccc(Cl)c1)c1c(N)n(Cc2ccccc2)c(=O)[nH]c1=O,–[12.7 µM],–,–,–,·,–
CN(C)C(=O)c1cc(C(=O)c2ccc(F)cc2C(F)(F)F)c[nH]1,–[2.33 µM],–,–,–,–,–
CC(=O)OCC1=C(C(=O)O)N2C(=O)[C@@H](NC(=O)Cc3cccs3)[C@H]2SC1,7.5µM!,–,?,79µM,?,50µM
Cc1ccc2sc(-c3ccc(NC(=O)CCN4C(=O)c5ccccc5C4=O)cc3)nc2c1,–,·,·,·,–,–
COc1ccc(OC)c(-c2csc(NC(=O)CSc3ccccc3)n2)c1,–,–,–,–,–,?
COc1ccc(C(=O)C[N+]2(C)CCOCC2)cc1,12.6µM,–,–,22.4µM,–,?
O=C(O)CC(C(=O)OCCOc1ccccc1)N1CCOCC1 (stereo not given),79µM,–,–,?,–,–
N#Cc1cccc(NC(=O)N2CC3(CCN(C(=O)c4cc(C(F)(F)F)cc(C(F)(F)F)c4)CC3)C2)c1,–[12.7 µM],·,·,·,–,·
COCCc1ccc(OC2(C)CCN(Cc3cccn3-c3nccs3)C2)cc1 (stereo not given),·,·,–,·,·,·
Cc1o[nH]c(=O)c1CCC(N)C(=O)O (stereo not given),–,·,·,·,–,·
CCOC(=O)c1ccc(NC2SC(=O)N(Cc3cccc(C(=O)O)c3)C2=O)cc1 (stereo not given),2.8µM,–,·,–,·,–
CCc1ccc(NS(=O)(=O)c2ccc3[nH]cc(C(=O)NC4CCCC4)c(=O)c3c2)cc1,?,–,·,?,·,·
CCOc1ccc(NC(=O)CN2C(=O)COc3ccc(S(=O)(=O)NC4CCCC4)cc32)cc1,–,–,·,–,·,–
COc1ccc(C(=O)c2ccccc2O)c(O)c1,–,–,–,–,–,–
SMILES,G9a block,HP1b chromo inh,PLK1 PBD block,JMJD2A Tudor inh,Sfp PPTase inh,BAZ2B block
CC(=O)OCC1=C(C(=O)O)N2C(=O)C(NC(=O)c3ccc(COc4c(C)cccc4Cl)o3)C2SC1 (stereo not given),45µM,–,–,?,63µM,?
CCN1CCN(S(=O)(=O)c2ccc(Cl)c(C(=O)N(CCc3ccccc3)Cc3ccccc3)c2)CC1,·,–,–,?,·,·
CC(NC(=O)c1ccc(S(=O)(=O)N(C)C)cc1)c1ccccc1 (stereo not given),–[12.7 µM],–,?,79µM,–,–
Cc1ccc(C2/C(=C(\O)c3ccc4c(c3)OCCO4)C(=O)C(=O)N2Cc2cccnc2)cc1 (stereo not given),56µM,–,–,–,–,–
Cc1ccn2c(-c3n[nH]c(=S)n3C)c(C)nc2c1,8.9µM,?,?,8.9µM,?,–
COC(=O)/C(=C/Nc1ccc(O)cc1)[N+](=O)[O-],2µM,–,–,?,–,–
O=C(COC(=O)c1ccc2ncsc2c1)NC(=O)C1CCCCC1,·,–,·,–,·,·
COc1ccc(/C=C(/NC(=O)c2ccccc2)C(=O)NCCCn2ccnc2)cc1OC,–,–,–,–,–,–
COc1cc(/C=N/n2c(C)n[nH]c2=S)ccc1OCc1ccc(F)cc1,1.3µM,–,–,79µM,–,–
CCC(C)NCCOCCOc1ccc(C)cc1Br (stereo not given),?,?,–,2.5µM,–,56µM
Cc1ccc(C2/C(=C(/O)c3ccc4c(c3)CC(C)O4)C(=O)C(=O)N2CCCn2ccnc2)cc1 (stereo not given),44.7µM,–,–,–,–,?
Cc1ccccc1-n1c(-c2cccnc2)n[nH]c1=S,5.01µM,–,–,11.2µM,–,–
COc1ccc(CCN2CC(C(=O)NC3CCCCC3)CC2=O)cc1OC (stereo not given),–,–,–,–,–,50.1µM
Cc1ccc(NC(=O)Nc2c(C)[nH]c(=O)[nH]c2=O)cc1Cl,–,–,–,–,–,–
C=CCNCCOCCOc1ccc(C)cc1Br,3.2µM,?,–,5µM,–,56µM
COc1cccc(/C=N/n2nnc3c(cnn3-c3ccccc3)c2=O)c1,–,–,–,–,–,–
COC(=O)C1=C(C)N(Cc2ccccc2)C(=NCCc2cccnc2)N[C@H]1c1ccc(Br)cc1,–[12.7 µM],–,–,28.2µM,–,56.2µM
CCOC(=O)C1=C(C)N=c2sc(=Cc3cc(Cl)c(OCC(=O)O)c(OC)c3)c(=O)n2C1c1ccccc1Cl (stereo not given),·,·,26.7µM,·,·,·
O=C(O)Cn1cc(/C=c2/sc3nc4ccccc4n3c2=O)c2ccccc21,50.1µM,?,?,56.2µM,–,?
CN1CCN(C=NC2=NN(c3cccc(C(F)(F)F)c3)CC2)CC1,2.8µM,?,–,?,–,?
Cc1cncc(C(=O)O)[n+]1[O-],?,·,·,·,–,·
Nc1cc(OCc2ccccc2)ccc1OCc1ccccc1,·,–,–,?,·,·
CCOC(=O)c1cc(-c2ccc(C)cc2)n(CCC(=O)NCc2ccccc2)c1C,–,–,·,–,·,–
Cc1snc(SCC(=O)c2ccc(F)cc2)c1C#N,–,–,–,–[11.4 µM],–,–
CC1CCCN(C(=O)C(C)Nc2cc(Cl)ccc2N2CCOCC2)C1 (stereo not given),39.8µM,–,?,?,–,?
SMILES,G9a block,HP1b chromo inh,PLK1 PBD block,JMJD2A Tudor inh,Sfp PPTase inh,BAZ2B block
COc1ccc(-c2nc(CS(=O)CC(=O)NC3CCCc4ccccc43)c(C)o2)cc1OC (stereo not given),?,–,–,–,–,–
C=CCOc1ccc(CN(C)CC(O)COc2ccc(CCC(C)=O)cc2)cc1 (stereo not given),10µM,?,–,1µM,–,–
COc1ccc(C(C[N+](=O)[O-])c2c(-c3ccccc3)cc3ccccn23)c(OC)c1 (stereo not given),10µM,–,–,?,44.7µM,79.4µM
COc1ccc(C2C3=C(N=CN(CCN4CCOCC4)C3N)Oc3ccccc32)cc1OC (stereo not given),·,·,·,–,·,·
Cc1ccc(C2=Nc3ccccc3SC(c3cccc([N+](=O)[O-])c3)C2)cc1 (stereo not given),45µM,–,–,?,8.9µM,22µM
Cc1cc(OCC(O)CN2CCCC2)cc(C)c1Cl (stereo not given),–,–,–,–,–,–
CC1CC(C)CN(C(=O)C(C)N(C)CC(=O)Nc2ccc(Cl)cc2)C1 (stereo not given),50µM,?,–,7.9µM,?,45µM
